AmpC no deterg – inhibitors of E. coli AmpC beta-lactamase without detergent | AmpC nitrocefin hydrolysis, absorbance 480 nm, 0.0001% Triton | AID 485341 | 330,000 compounds, 0.52% hits | Potency, µM (top dose mostly 57.1 µM), inactives show at the highest dose activity change, negative = inhibition, most hits filed as inhibitors;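 note: plate controls were no compound for no effect and no enzyme for full effect; nearly all actives have a fitted effect of over 20% in size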
Target sequence (P00811 whole entry, looked up): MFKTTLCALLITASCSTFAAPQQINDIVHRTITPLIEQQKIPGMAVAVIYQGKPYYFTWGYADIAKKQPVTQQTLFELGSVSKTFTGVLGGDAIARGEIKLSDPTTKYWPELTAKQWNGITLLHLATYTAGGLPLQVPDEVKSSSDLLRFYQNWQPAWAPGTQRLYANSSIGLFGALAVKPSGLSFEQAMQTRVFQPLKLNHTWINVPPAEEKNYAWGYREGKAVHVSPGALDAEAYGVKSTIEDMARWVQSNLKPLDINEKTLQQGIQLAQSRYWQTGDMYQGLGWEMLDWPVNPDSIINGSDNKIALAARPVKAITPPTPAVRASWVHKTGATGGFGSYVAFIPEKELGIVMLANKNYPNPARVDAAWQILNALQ
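20 mM phosphate pH 7.0 + 0.01% (detergent screen) or 0.0001% Triton X-100; 5.3 nM AmpC reagent; cpd preinc 15 min RT; nitrocefin (800 uM stock) to start; A480 q20 s × 4 min; Activity was normalised to no-enzyme and no-compound control wells.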
AmpC inh detg – AmpC beta-lactamase inhibition with detergent present. AmpC hydrolysis of nitrocefin, absorbance 480 nm, 0.01% Triton. Potency, µM (highest dose often 114 µM), for inactives: at the top dose activity change, negative = inhibition, hits mostly inhibitors. 370,000 compounds, 0.041% hits;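 note: 0% = no-compound wells and -100% = no-enzyme wells; nearly all actives have a fitted effect of over 25% in size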
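AmpC (5.3 nM in the dispensed reagent) in 20 mM phosphate pH 7.0 with 0.01% (detergent screen) or 0.0001% Triton X-100 was preincubated with compounds for 15 min at room temperature. Nitrocefin was then added from an 800 uM solution, and hydrolysis was followed at 480 nm.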
Sm TGR inh – inhibitors of Schistosoma mansoni thioredoxin glutathione reductase; purified TGR, DTNB reduction, TNB absorbance 405 nm; Potency, µM (top dose mostly 114 µM), for the others: at the highest dose activity change, negative = inhibition, most hits filed as inhibitors; 360,000 compounds, 3% hits; AID 485364; note: nearly all actives have a fitted effect of over 60% in size
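First, TGR (20 nM dispensed) and NADPH were mixed with compound. Second, a 15 min room-temperature incubation followed. Third, further NADPH and then DTNB were added to start the reaction. Finally, TNB absorbance was monitored kinetically.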
Numbers without * were called inactive. Shown are actives, neighbours in structure and some others; about 3.3% of the full set was active somewhere. Calls come from the whole dose curve; as a rule, active = well fitted curve in the direction sought with a large enough effect; inconclusive = small, poorly fitted or top-dose-only effect, or another doubt; inactive = no such curve, though single readings can be large; an effect the other way counts as inactive or inconclusive. Unless noted, % is set by controls: 0 for no effect and ±100 for the full control effect; potency is the fitted concentration of half-maximal effect.

For COc1ccc(NC(=O)c2c(C)oc3ccc(O)c(CN4CCN(Cc5ccccc5)CC4)c23)cc1Cl the results were AmpC inh detg 22.0% and Sm TGR inh -13.7%.
`N#CCc1c(C#N)c(N)nc(Nc2ccccc2)c1C#N` gave AmpC no deterg -25.8%, AmpC inh detg 4.3% and Sm TGR inh 20µM*.
CC1=CC(=C2C(=O)c3ccccc3C2=O)C=C(C)N1Cc1ccco1 was read as AmpC no deterg 70.7%, AmpC inh detg -0.5% and Sm TGR inh 39.8µM*.
`Cc1nc2nc(-c3cccnc3)nn2c(C)c1Cl` gave AmpC no deterg -21.5%, AmpC inh detg -4.0% and Sm TGR inh -3.7%.
CCOc1ccc(-n2c(SCC(=O)Nc3ccc(OC)cc3OC)nc3c(c2=O)SCC3)cc1 was read as AmpC no deterg -15.6%, AmpC inh detg -10.5% and Sm TGR inh -12.3%.
For O=C1ON=C(c2ccccc2)/C1=C\c1ccco1 the results were AmpC no deterg -45.1%, AmpC inh detg 3.3% and Sm TGR inh 25.1µM*.
`COc1cc(-c2noc(CN3CCN(c4cccc(Cl)c4)CC3)n2)cc(OC)c1OC` gave AmpC inh detg 7.5% and Sm TGR inh -3.2%.
`O=C1COc2ccc(C(=O)COC(=O)c3cnc(Cl)c(Cl)c3)cc2N1` gave AmpC no deterg -26.4%, AmpC inh detg -4.8% and Sm TGR inh -6.6%.
`CCOC(=O)c1ccc(NC(=O)CC2C(=O)N(c3ccccc3)C(=O)N2C2CCCCC2)cc1` (configuration not stated) gave AmpC inh detg 13.4% and Sm TGR inh 2.6%.
Screening COC(=O)c1ccc(NC(=S)NC(=O)c2c(Cl)cnn2C)cc1 returned AmpC no deterg inconclusive, AmpC inh detg 12.7% and Sm TGR inh -3.1%.
Screening COC(=O)/C=C/c1ccccc1S(=O)(=O)N(Cc1ccccc1)Cc1ccco1 returned AmpC no deterg -31.2%, AmpC inh detg 10.7% and Sm TGR inh 17.8µM*.
For Cc1oc(S(=O)(=O)N2CCCCC2)cc1NC(=O)Nc1ccccc1 the results were AmpC no deterg -39.8%, AmpC inh detg 2.5% and Sm TGR inh 10µM*.
O=C(CCCCl)Nc1c2c(nn1-c1ccccc1)CSC2 was read as AmpC no deterg -25.2%, AmpC inh detg -0.6% and Sm TGR inh -1.0%.
Cc1cc(-n2c(C)cc(C(=O)CN3C(=O)C(=O)N(C)C3=O)c2C)no1 was read as AmpC no deterg -11.2%.
For Cc1cc(C)nc(CCNC(=O)C2CCC(=O)N(Cc3ccccc3F)C2)n1 (configuration not stated) the results were AmpC no deterg -2.6%, AmpC inh detg 1.5% and Sm TGR inh 0.5%.
`CC(C)(C)c1ccc(Oc2ccc(N)cn2)cc1` gave AmpC no deterg -1.6%, AmpC inh detg -5.8% and Sm TGR inh 12.6µM*.
Screening Cc1cccc(-c2nc(CS(=O)CC(=O)N3CCc4ccccc4C3)c(C)o2)c1 (configuration not stated) returned AmpC no deterg 75.7%, AmpC inh detg inconclusive and Sm TGR inh inconclusive.
Screening Oc1ccc(O)c(/C(=N/Nc2ccccc2)c2ccccc2)c1 returned AmpC no deterg -45.6%, AmpC inh detg 8.1% and Sm TGR inh 6.31µM*.
Screening O=C(CSc1nnc(-c2ccccc2)c(-c2ccccc2)n1)NC1CCCC1 returned AmpC inh detg inconclusive and Sm TGR inh -1.8%.
`Cc1ccc(OCC(=O)NCCNC(=O)COc2ccc(C)cc2)cc1` gave AmpC no deterg 45.8%, AmpC inh detg 2.6% and Sm TGR inh 9.8%.
`CCOC(=O)c1c(S(=O)(=O)N2CCC(C(=O)NCc3ccccc3Cl)CC2)c(C)n(C)c1C` gave AmpC inh detg 8.2% and Sm TGR inh 4.1%.
Screening O=C(Cn1cc2c(n1)CCCC2)NC1CCCCCC1 returned AmpC no deterg -58.5%, AmpC inh detg inconclusive and Sm TGR inh 7.0%.
Screening Cc1ccc(-c2nn(-c3ccc(F)cc3F)c3c2cnc2c(F)cccc23)cc1 returned AmpC inh detg -1.4% and Sm TGR inh -3.6%.
`CCC(=O)O[C@@H]1CC(=O)O[C@H](C)CC=CC=C[C@@H](O)[C@H](C)C[C@H](CC=O)[C@H](O[C@H]2O[C@H](C)[C@@H](O[C@H]3C[C@@](C)(O)[C@@H](OC(=O)CC)[C@H](C)O3)[C@H](N(C)C)[C@H]2O)[C@H]1OC` gave AmpC no deterg 167.5%, AmpC inh detg -3.2% and Sm TGR inh 25.1µM*.
`Cc1cc(C)c(NC(=O)CSc2n[nH]c(-c3ccccc3Cl)n2)c(C)c1` gave AmpC inh detg -5.9% and Sm TGR inh -4.4%.
`O=C(NCCCCc1ccccc1)c1cccc(Br)c1` gave AmpC no deterg -11.7%, AmpC inh detg -2.9% and Sm TGR inh -2.5%.
Screening CSc1ccc(Cn2nnc(C(=O)Nc3ccc(C)cc3Cl)c2N)cc1 returned AmpC inh detg -8.7% and Sm TGR inh 7.2%.
Screening Cc1ccc(N2CCN(S(=O)(=O)c3cc(Br)cc4c3N(C(=O)C3CC3)CC4)CC2C)cc1 (configuration not stated) returned AmpC inh detg 5.6% and Sm TGR inh -32.1%.
For COc1ccc(C(=O)N2CCCN(C)CC2)cc1S(=O)(=O)N(C)Cc1ccccc1 the results were AmpC no deterg 25.6%, AmpC inh detg 0.3% and Sm TGR inh 35.5µM*.
Screening Cc1ncoc1C(=O)Nc1ccccc1-c1ccccc1 returned AmpC no deterg -7.3%, AmpC inh detg inconclusive and Sm TGR inh 1µM*.
Screening O=C(Nc1ccccc1)Nc1ccc(S(=O)(=O)N2CCCCC2)cc1 returned AmpC no deterg -44.6%, AmpC inh detg -16.5% and Sm TGR inh -0.1%.
For O=C(O)c1ccc(CN2C(=O)c3ccc(C(=O)O)cc3C2=O)cc1 the results were AmpC no deterg -2.1%, AmpC inh detg -3.7% and Sm TGR inh -8.6%.
Screening CCCCNC(=S)N(C)/N=C/c1sc(N2CCCCC2)nc1-c1cccs1 returned AmpC no deterg 11.2µM*, AmpC inh detg -3.3% and Sm TGR inh -3.0%.
Screening O=C(NC(=S)Nc1ccc(CN2CCOCC2)cc1)c1ccco1 returned AmpC no deterg -10.7%, AmpC inh detg inconclusive and Sm TGR inh 31.6µM*.
Screening CCn1cc2nc(SCC(=O)Nc3cc(OC)cc(OC)c3)n(Cc3ccc(Cl)cc3)c(=O)c2n1 returned AmpC inh detg 26.4% and Sm TGR inh -0.3%.
`Cc1sc2c(c1C)c(=O)n(-c1ccccc1)c(=O)n2CC(=O)c1ccc(Cl)cc1` gave AmpC inh detg -2.5% and Sm TGR inh 1.0%.
For CCCCC(CC)CNC(=O)c1ccc2c(=O)n(CCOC)c(=O)[nH]c2c1 (configuration not stated) the results were AmpC inh detg -7.2% and Sm TGR inh -5.9%.
For CCc1cccc(NC(=O)C(CC)n2nc(C)c3sc4ccccc4c3c2=O)c1 (configuration not stated) the results were AmpC inh detg inconclusive and Sm TGR inh 34.7%.
For NC(=O)c1c(N)sc2c1CCCC2 the results were AmpC no deterg -26.5%, AmpC inh detg inconclusive and Sm TGR inh 12.6µM*.
`CN(C)C(=O)Oc1ccc(Cl)c2ccccc12` gave AmpC no deterg 11.9%, AmpC inh detg inconclusive and Sm TGR inh 2.2%.
CCc1ccccc1Nc1nn2c(=O)c3ccc(C(=O)NC4CCCCC4)cc3nc2s1 was read as AmpC inh detg inconclusive and Sm TGR inh -0.1%.
For Cc1ccc(C)n1C1CCS(=O)(=O)C1 (configuration not stated) the results were AmpC no deterg -24.7%, AmpC inh detg inconclusive and Sm TGR inh -28.5%.

High-throughput results: PubChem BioAssay, National Center for Advancing Translational Sciences (NCATS)
